The full list was thinned out, with hits kept by preference.
IDE exosite inh: exo-site inhibitors of human IDE, primary screen, biochemical, fluorescence anisotropy, probe displacement | Insulin-degrading enzyme (Homo sapiens), P14735 | purified IDE, FL-6b probe fluorescence polarization; stronger effect = lower value | z-score at 20 µM | 17,000 compounds, 6.3% hits | AID 1259349, 2017;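 active = z-score of -3 or lower, meaning strong loss of probe binding signal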;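 also: His-tagged human IDE residues 42-1019 made in E. coli with 30 nM FL-6b probe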
Hits are given with their value; i = inactive.

SMILES	IDE exosite inh
COc1ccc2c3c([nH]c2c1)[C@H](CO)N(C(C)=O)CC31CN(C(=O)CN2CCOCC2)C1	i
CCS(=O)(=O)N1CCCCN2[C@@H](CO)[C@@H](c3ccc(-c4ccccc4F)cc3)[C@@H]2C1	-6.5
CCCNC(=O)N1CC(=O)N2[C@H](C1)[C@H](c1ccc(-c3ccc(F)cc3)cc1)[C@@H]2CO	i
CCCNC(=O)N1CC(=O)N2[C@H](CO)[C@@H](c3ccc(C#Cc4cccc(OC)c4)cc3)[C@@H]2C1	i
COCC(=O)N1[C@H](C#N)[C@@H](c2ccccc2-c2ccccc2F)[C@@H]1CO	i
CO[C@@H](CN(C)Cc1ccc2c(c1)OCO2)[C@H](C)CN(C(=O)Nc1ccc(F)cc1)[C@H](C)CO	i
N#Cc1ccc(-c2ccc([C@@H]3[C@H]4CNCC(=O)N4[C@H]3CO)cc2)cc1	i
Cc1ccc(-c2ccc([C@H]3[C@H]4CN(C(=O)Nc5cccc(F)c5)CC(=O)N4[C@H]3CO)cc2)cc1	i
Cc1cc(C(=O)Nc2ccc3c(c2)C(=O)N(C)[C@@H]2CC[C@H](CC(=O)O)O[C@@H]2CO3)no1	i
Cc1ccccc1-c1ccc([C@H]2[C@@H](CO)N3CCCCN(S(=O)(=O)c4ccc(F)cc4)C[C@H]23)cc1	i
COc1cccc(C#Cc2ccc([C@@H]3[C@H]4CN(C(=O)C5CC5)CC(=O)N4[C@H]3CO)cc2)c1	i
CS(=O)(=O)N1CC(=O)N2[C@H](C1)[C@H](c1ccc(C#Cc3cccc(F)c3)cc1)[C@@H]2CO	-8.4
Cc1ccc(-c2ccc([C@@H]3[C@@H]4CN(Cc5ccccc5F)C[C@H]3N4)cc2)cc1	i
COc1ccc2c3c(n(C)c2c1)[C@H](CO)N(Cc1cc(F)ccc1F)CC31CN(C(=O)C2CC2)C1	i
C/C=C/c1ccc([C@H]2[C@@H](CNC(=O)c3ccccn3)N(C(=O)CC)[C@H]2CO)cc1	i
C[C@H](CO)N1C[C@H](C)[C@@H](CN(C)Cc2ccc(Oc3ccccc3)cc2)OCc2ccccc2-c2ccccc2C1=O	i
O=C(c1cccnc1)N1CCCCN2[C@H](CO)[C@@H](c3ccc(C#Cc4ccccn4)cc3)[C@H]2C1	-4.7
COCC#Cc1ccc([C@H]2[C@@H](CO)N3CCCCN(Cc4ccncc4)C[C@H]23)cc1	i
COCC(=O)Nc1ccc2c(c1)C(=O)N(C)[C@@H]1CC[C@H](CC(=O)N3CCc4ccccc4C3)O[C@H]1CO2	i
COc1cccc(C(=O)Nc2ccc3c(c2)C(=O)N(C)[C@H]2CC[C@@H](CC(=O)NCc4ccc(F)cc4)O[C@@H]2CO3)c1	-6.19
O=C(Nc1ccccc1F)N1CCCCN2[C@H](C1)[C@H](c1ccc(/C=C/c3ccccc3)cc1)[C@@H]2CO	i
CN(C)CC(=O)N1CC2(C1)[C@@H](c1ccccc1)[C@@H](CO)N2S(C)(=O)=O	i
CCC(=O)N1CC2(CCN(C(=O)Nc3c(C)noc3C)CC2)c2c([nH]c3cc(OC)ccc23)[C@@H]1CO	i
Cc1ccc(-c2ccc([C@H]3[C@@H](CO)N4C(=O)CN(C(=O)NC(C)C)C[C@@H]34)cc2)cc1	i
CN1C(=O)c2cc(NS(C)(=O)=O)ccc2OC[C@H]2O[C@H](CC(=O)N3CCOCC3)CC[C@@H]21	-14
SMILES	IDE exosite inh
N#C[C@@H]1[C@H](c2ccccc2-c2cccc(F)c2)[C@@H](CO)N1S(=O)(=O)c1cccc(F)c1	i
CCCNC(=O)N1CC(=O)N2[C@H](C1)[C@@H](c1ccc(C#Cc3ccc(F)cc3)cc1)[C@@H]2CO	i
O=C(Nc1ccccc1F)N1CCCCN2[C@@H](CO)[C@H](c3ccc(C4=CCCC4)cc3)[C@@H]2C1	i
CC(C)C#Cc1ccc([C@@H]2[C@H]3CN(C(=O)c4ccc(F)cc4)CCCCN3[C@H]2CO)cc1	i
CN1C(=O)c2cc(NS(=O)(=O)c3cccc(F)c3)ccc2OC[C@H]2O[C@@H](CC(=O)N3CCc4ccccc4C3)CC[C@@H]21	i
O=C(c1ccncc1)N1CC(=O)N2[C@@H](CO)[C@H](c3ccc(-c4ccccc4F)cc3)[C@@H]2C1	-4.8
COc1ccccc1NC(=O)Nc1ccc2c(c1)C(=O)N(C)[C@H]1CC[C@H](CC(=O)Nc3ccc4c(c3)COC4)O[C@@H]1CO2	i
C[C@@H]1CCCCO[C@H](CN(C)CC2CCCCC2)[C@H](C)CN([C@@H](C)CO)C(=O)c2cc(NC(=O)Nc3ccc(C(F)(F)F)cc3)ccc2O1	i
CNC(=O)C[C@@H]1CC[C@@H]2[C@@H](COc3ccc(NC(=O)c4ccccc4F)cc3C(=O)N2C)O1	i
CS(=O)(=O)N1CC(=O)N2[C@H](CO)[C@@H](c3ccc(C#Cc4ccc(F)cc4)cc3)[C@H]2C1	i
C[C@H]1CC=CC[C@@H](c2ccccc2)NC(=O)[C@H](C)N(C)C(=O)c2ccccc2O1 (mixture of isomers)	i
CN(C)C(=O)c1cccc(-c2ccc([C@H]3[C@@H](CO)N4CCCCN(CCC(F)(F)F)C[C@H]34)cc2)c1	i
O=C(N[C@H]1C=C[C@H](CC(=O)N2CCC(Cc3ccccc3)CC2)O[C@@H]1CO)c1cnccn1	i

Screens deposited in PubChem by Broad Institute.
